Inconclusive results are not listed. Entries that show only a call come without a potency. Calls of active or inactive are those of the source. Calls follow the shape of the dose curve; as a rule, active = well fitted curve in the direction sought with a large enough effect; inconclusive = small, poorly fitted or top-dose-only effect, or effect the other way, or another doubt; inactive = no such curve, though single readings can be large or run the other way.
test: Secondary Assay for lipid storage modulators: AML12 cell LDSA assay for probe SAR; settings: AML12 lipid droplet accumulation, BODIPY 493/503 imaging, oleate; series mostly up to 46.1 µM
Description: NIH Molecular Libraries Probe Production Centers Network [MLPCN] NIH Chemical Genomics Center [NCGC] MLPCN Grant: 1 R03 MH085686-01 Assay Submitter (PI): Beller, Mathias; Max-Planck-Institut fur Biophysikalische Chemie NCGC Assay Overview: Storing lipids as a reservoir for energy or the anabolism of elementary metabolites is a common feature of probably all cells and is conserved from bacteria to humans. The universal cellular lipid storage organelle is the so-called lipid storage droplet (LD). Although ubiquitous, LDs share a simple structure composed of a hydrophobic core that harbors the storage lipids, which is shielded by a droplet-specific phospholipid monolayer to which proteins are attached. The current model of LD biogenesis involves an incorporation of the lipid core into the membrane leaflets of the endoplasmic reticulum (ER) followed by a subsequent budding-like maturation of a LD, which ultimately pinches off. Once released, LD volume can increase by localized lipogenesis or fusion of existing droplet. Storage lipids are re-mobilized enzymatically by lipase activity. Lipase regulation in the adipocyte is heavily studied and involves multiple components including catecholamine signaling, the LD-associated proteins Perilipin and comparative gene identification (CGI-58) and at least two lipases named hormone sensitive lipase (HSL) and adipocyte triglyceride lipase (ATGL). LD regulation outside of the adipocyte is poorly understood and only few components are known. However, there is an urgent need to learn more about ectopic fat depots as mislocalized storage of lipids, for example in the liver or muscle, is an eminent health problem associated with insulin resistance or the metabolic syndrome.
NCGC Assay Protocol Summary: The assay was performed with AML12 cells, using an oleic acid feeding protocol similar to the S3 assay. We dispensed 4 uL of cells to give 700 cells/well into Greiner bio-one 1,536-well plates (black walled, clear bottom). Triacsin C (Sigma-Aldrich T-4540), an inhibitor of long-chain fatty acyl CoA synthetase that blocks synthesis of triglycerides, was used as a positive control for lipid under-storage using a final concentration of 20 uM. The orexin antagonist, SB408124 - previously identified to stimulate lipid over-storage, was used as a positive control for lipid over-storage using a final concentration of 20 uM. A total of 23 nL of compound solution of different concentrations were transferred to the assay plates using a Kalypsys pin tool equipped with a 1,536-pin array containing 10-nL slotted pins (FP1S10, 0.457-mm diameter, 50.8 mm long; V&P Scientific). One microliter of oleic acid was added (400 uM final concentration), and the plate was lidded with stainless steel rubber gasket lined lids containing pinholes. After 18-24 h incubation at […] and 95% humidity, 4 uL of the dyes BODIPY 493/503 (Molecular Probes) and the Cell Tracker Red CMTPX dye (Molecular Probes) were added to the wells to stain lipid droplets and enumerate cell number, respectively. Fluorescence was detected by excitation of the fluorophores with a 488-nm laser on an Acumen Explorer (TTP Lab Tech). The total intensity in channel 2 (500-530 nm) reflected lipid droplet accumulation. Cells were detected using channel 3 (575-640 nm) with 5-um width and 100-um depth filters. The ratio of the number of objects in PMT channel 2 over the number of objects in PMT channel 3 was also calculated. Percent activity was computed relative to an internal control (100% inhibited lipid droplet deposition due to the presence of 20 uM Triacsin C), which was added to 32 wells/plate.

Structure (SMILES) | Potency
CCOc1ccc(NC(=O)NC2(C(=O)N3CCCCC3)CCCCC2)cc1 | inactive
O=C(NC1CCCc2c1cnn2-c1ccc(F)cc1F)c1cccc(=O)[nH]1 (centres undefined) | inactive
CCOC(=O)C1CCN(C(=O)C(C)(C)NC(=O)Nc2ccc(OC)c(Cl)c2)CC1 | inactive
Cc1sc(NC(=O)Cc2cccs2)nc1-c1ccccc1 | inactive
COc1ccc(CCNC(=O)c2cc3sccc3n2Cc2ccc(F)cc2)cc1OC | 3.15 µM (active)
O=C(NC1CCCc2c1cnn2-c1ccc(F)cc1F)c1ccncc1 (centres undefined) | inactive
O=C(Nc1cccc2nn(-c3ccc(F)cc3)cc12)c1ccccn1 | inactive
CCOC(=O)C1CCN(C(=O)C(C)(C)NC(=O)Nc2ccc([N+](=O)[O-])cc2)CC1 | inactive
COc1ccc(CCNC(=O)c2cc3sc(C)cc3n2C)cc1OC | inactive
O=C(NC1CCCc2c1cnn2-c1ccc(F)cc1F)c1cccc(F)c1F (centres undefined) | inactive
Cc1ccc(-c2cnc(SCC(=O)Nc3nc(C)cs3)n2Cc2ccco2)cc1 | inactive
COCCn1c(-c2ccc(C)cc2)cnc1SCC(=O)Nc1nc(C)cs1 | inactive
Cc1cccc(-c2ccc3ncnc(NCc4cccc(F)c4)c3c2)c1 | inactive
CCn1c(C(=O)NCCc2ccc(OC)cc2)cc2sccc21 | inactive
